This is a sample that favours compounds with a hit; in the whole collection about 7.5% have one here.
ELG1 genotox – qHTS screen for small molecules that induce genotoxicity in human embryonic kidney (HEK293T) cells expressing luciferase-tagged ELG1. actives 1.3% (n = 330,000). AID 504466, 2011. Potency, µM (doses to about 46 µM), hits mostly activators. HEK293T ELG1-luciferase reporter, luminescence, 16 h; further: nearly all actives have a fitted effect of over 60% in size
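Screening used a luciferase reporter fused to human ELG1 in HEK293T cells. Luminescence was read on a CCD plate imager after 16 hr exposure and 30 min ONE-Glo incubation.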
Rab9 promoter act – qHTS Assay for Rab9 Promoter Activators; Huh7 Rab9 promoter-luciferase reporter, luminescence, 24 h; Potency, µM (highest dose often 9.22 µM), usual class: activators; actives 2.8% (n = 320,000); further: nearly all actives have a fitted effect of over 60% in size
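Promoter activation is measured as luciferase luminescence in Huh7 cells stably transfected with a Rab9 promoter–luciferase construct, following 24 h compound exposure at 37 °C and 10 min reagent incubation at ambient temperature.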
FLuc modulator – qHTS profiling assay for firefly luciferase inhibitor/activator using purifed enzyme and Km concentrations of substrates (counterscreen for miR-21 project); Potency, µM (doses to about 57.5 µM), hits mostly inhibitors; actives 6.9% (n = 360,000); purified FLuc, Km substrates, luminescence inhibition; further: nearly all actives have a fitted effect of over 55% in size
Target sequence (P08659 whole entry, looked up): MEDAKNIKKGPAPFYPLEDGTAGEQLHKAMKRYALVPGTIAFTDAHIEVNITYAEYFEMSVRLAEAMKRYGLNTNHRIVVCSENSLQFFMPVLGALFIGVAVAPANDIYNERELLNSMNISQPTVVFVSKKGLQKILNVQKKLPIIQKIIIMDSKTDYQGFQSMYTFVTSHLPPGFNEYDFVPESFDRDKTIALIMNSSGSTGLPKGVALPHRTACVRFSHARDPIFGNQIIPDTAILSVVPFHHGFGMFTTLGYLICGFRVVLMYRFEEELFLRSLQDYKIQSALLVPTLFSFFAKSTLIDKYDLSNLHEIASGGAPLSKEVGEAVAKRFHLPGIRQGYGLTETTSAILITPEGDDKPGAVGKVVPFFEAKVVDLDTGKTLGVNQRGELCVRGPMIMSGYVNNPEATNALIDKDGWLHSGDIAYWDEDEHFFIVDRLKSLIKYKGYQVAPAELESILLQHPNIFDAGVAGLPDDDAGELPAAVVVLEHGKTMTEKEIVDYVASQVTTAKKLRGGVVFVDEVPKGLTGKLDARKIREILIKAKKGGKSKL
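Purified P. pyralis luciferase, 10 nM final, with Km-level 10 uM D-luciferin and 10 uM ATP in 50 mM Tris acetate pH 7.5, 10 mM Mg acetate, 0.01% Tween-20, 0.05% BSA; 6-point qHTS titration about 60 µM downward; luminescence read.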
Luc counter – Counterscreen for Luciferase (Kinase-Glo TM) Inhibition; Luciferin 4-monooxygenase (Photuris pensylvanica), Q27757; Kinase-Glo luciferase, ATP luminescence, 8 min; Potency, µM (doses to about 38.3 µM), hits mostly inhibitors; actives 0.28% (n = 200,000); AID 1379, 2008; further: nearly all actives have a fitted effect of over 60% in size
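Luminescence was the read-out, taken after 8-minute incubation at ambient temperature. Luciferase turned over luciferin with 10 uM ATP in imidazole pH 7.2 buffer containing KCl, MgCl2, Tween 20 and BSA.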
SMN2 splice enh – qHTS Assay for Enhancers of SMN2 Splice Variant Expression; HEK293 SMN2-luciferase splicing reporter, luminescence, 30-36 h; Potency, µM (series often up to 46.1 µM), actives largely listed as activators; actives 2.8% (n = 210,000); further: nearly all actives have a fitted effect of over 55% in size
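HEK293 cells carry an SMN2 minigene-luciferase reporter in which exon 7 inclusion puts luciferase in frame. Cells were seeded at 2000 cells/well, attached for 10-12 hours, then exposed to compounds for 30-36 hours at 37C before ONE-Glo luminescence.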
NPC1 prom act – qHTS Assay for NPC1 Promoter Activators | actives 2.4% (n = 320,000) | Huh7 NPC1 promoter luciferase reporter, 24 h | Potency, µM (highest dose often 9.22 µM), most hits filed as activators; further: nearly all actives have a fitted effect of over 60% in size
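NPC1 promoter–luciferase Huh7 cells; 24 h compound; luminescence.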
Of the large screens only hits and unclear results are named; the others gave an inactive call. The call rests on the fitted dose curve; in most records, active means well fitted curve in the direction sought with a large enough effect; inconclusive means small, poorly fitted or top-dose-only effect, or another doubt; inactive means no such curve, though single readings can be large; an effect the other way counts as inactive or inconclusive.

COc1ccc(N2CCN(c3nc4ccc(C)cc4n4nnnc34)CC2)cc1	none (no result: ELG1 genotox, Rab9 promoter act, Luc counter, SMN2 splice enh, NPC1 prom act)
CC(=O)Nc1cccc(-c2csc(N)n2)c1	none
COc1ccccc1CNC(=O)c1cccn1-c1nnc(N2CCCC2)s1	none (no result: ELG1 genotox, Rab9 promoter act, Luc counter, SMN2 splice enh, NPC1 prom act)
COc1cc(/C=C2\C(=O)ON=C2c2ccccc2)cc(Cl)c1O	FLuc modulator 19µM
COc1cccc(-c2ccnc3c(-c4ccccc4)c(C)nn23)c1	FLuc modulator 10.7µM, SMN2 splice enh inconclusive (no result: ELG1 genotox, Rab9 promoter act, Luc counter, NPC1 prom act)
O=C(Cn1nc(C(F)(F)F)c2c1CCCC2)Nc1ccc(F)c(Cl)c1	none (no result: ELG1 genotox, Rab9 promoter act, Luc counter, NPC1 prom act)
COc1cc(Nc2nc(-c3ccccc3)c3cc(C)ccc3n2)cc(OC)c1OC	FLuc modulator 16.9µM
Cc1nn(C)cc1/C=N/NC(=O)c1ccc2c(c1)OCO2	FLuc modulator 16.9µM
Clc1ccccc1CSc1snnc1-c1ccccc1	ELG1 genotox inconclusive, FLuc modulator 21µM
Cc1ccc(C)c(NC(=O)C(Sc2cccc[n+]2[O-])c2ccccc2)c1 (stereo unspecified)	none
O=C(/C=C\NCC(=O)c1ccccc1)c1ccc(F)cc1	FLuc modulator 13µM
COC(=O)/C=C/c1ccc2c(c1)OCO2	FLuc modulator inconclusive
Cc1ccc(Nc2ncnc3ccccc23)cc1	Rab9 promoter act 1.8µM, FLuc modulator 12µM, NPC1 prom act inconclusive (no result: SMN2 splice enh)
Cc1cc2nc(-c3cccc(NC(=O)c4ccc(Br)o4)c3C)oc2cc1C	FLuc modulator 4.3µM
CCN(CC)CCNC(=O)c1sc2ncccc2c1-n1cccc1	none (no result: ELG1 genotox, Rab9 promoter act, Luc counter, SMN2 splice enh, NPC1 prom act)
CCc1nc2ccccc2n2c(-c3ccccc3)c3c(=O)n(C)c(=O)n(C)c3c12	none (no result: ELG1 genotox, Rab9 promoter act, Luc counter, NPC1 prom act)
COc1ccc(C2/C(=C(/O)c3ccccc3)C(=O)C(=O)N2C)cc1OC (stereo unspecified)	none (no result: Luc counter, SMN2 splice enh)
CCc1nnc(N/N=C/c2ccccc2Cl)n1N	none
CCC(=O)Nc1ccc2nc(C3CC3)n(Cc3ccc(C(C)(C)C)cc3)c(=O)c2c1	ELG1 genotox 1.6µM, Rab9 promoter act inconclusive, FLuc modulator 1.5µM, NPC1 prom act 0.32µM (no result: Luc counter, SMN2 splice enh)
Cc1cccnc1NC(=O)c1cc2ccccc2oc1=O	ELG1 genotox 2.1µM, Rab9 promoter act 1µM, FLuc modulator 0.6µM, SMN2 splice enh 20µM, NPC1 prom act 1.8µM
CN(C)S(=O)(=O)c1ccc(C(=O)NCCOc2ccc(F)cc2)cc1	ELG1 genotox 13µM, Rab9 promoter act inconclusive, FLuc modulator inconclusive
O=C(O)COc1ccc(Br)cc1/C=N\Nc1ccccn1	FLuc modulator inconclusive (no result: Luc counter, SMN2 splice enh)
Cc1ccc(C2=NN(S(C)(=O)=O)C(c3ccc4nccnc4c3)C2)cc1 (stereo unspecified)	ELG1 genotox inconclusive, Rab9 promoter act inconclusive, FLuc modulator inconclusive, SMN2 splice enh 13µM, NPC1 prom act inconclusive
CCCN1CCN(C(=O)c2oc3ccccc3c2NC(=O)C2CC2)CC1	none (no result: Luc counter, SMN2 splice enh)
CCN(CC)C(=O)c1cc2c(=O)n3ccccc3nc2s1	ELG1 genotox 16.4µM, FLuc modulator inconclusive, SMN2 splice enh inconclusive
N/C(=N\N=C/c1ccc(F)cc1)N/N=C\c1ccc(F)cc1	FLuc modulator 6µM (no result: Luc counter, SMN2 splice enh)
Fc1cc2[nH]c(=S)[nH]c2c(Br)c1N1CCSCC1	FLuc modulator 13µM (no result: Luc counter, SMN2 splice enh)
O=C(Nc1ccccc1)c1ccc(Br)o1	FLuc modulator inconclusive
O=C(N/N=C/c1ccccc1)c1n[nH]c2c1CCCC2	ELG1 genotox inconclusive, Rab9 promoter act 0.35µM, FLuc modulator 3µM, SMN2 splice enh 5µM, NPC1 prom act 0.56µM
Cc1occc1C(=O)N/N=C/c1ccccc1[N+](=O)[O-]	ELG1 genotox inconclusive, Rab9 promoter act 3.98µM, FLuc modulator 9.53µM, NPC1 prom act 3.16µM (no result: Luc counter, SMN2 splice enh)
COc1ccc(Br)c2c1-c1nc(NC(=O)c3ccccc3SC)sc1C2	none (no result: ELG1 genotox, Rab9 promoter act, Luc counter, NPC1 prom act)
O=C(O)c1ccc(NNC(=S)Nc2cc(C(F)(F)F)ccc2Cl)cc1	ELG1 genotox 18.3µM, FLuc modulator 23.9µM (no result: Luc counter, SMN2 splice enh)
Nc1ccc(Nc2nc(-c3cccs3)cs2)cc1	none (no result: SMN2 splice enh)
Cc1cccc(C)c1OCC(=O)NCC1(N2CCOCC2)CCCCC1	none (no result: ELG1 genotox, Rab9 promoter act, Luc counter, SMN2 splice enh, NPC1 prom act)
c1c2c(cc3sc(N4CCCCC4)nc13)OCO2	ELG1 genotox inconclusive, Rab9 promoter act 0.316µM, FLuc modulator 0.675µM, Luc counter 12.6µM, SMN2 splice enh 3.16µM, NPC1 prom act 0.398µM
CCn1nc(C)c(Br)c1-c1nc(-c2ccc(C)cc2)no1	FLuc modulator 15µM (no result: Luc counter, SMN2 splice enh)

Assay outcomes from PubChem BioAssay.
